# Test results: PubChem BioAssay (Tox21)
# Unmarked numbers belong to inactive results. Results filed as inconclusive are left out. Entries that show only a call come without a potency. Active and inactive are the calls of the source. Unless noted, calls come from the whole dose curve; as a rule, active = well fitted curve in the direction sought with a large enough effect in the repeat runs; inconclusive = weak or mixed curves; inactive = no such curve, though single readings can be large; an effect the other way counts as inactive or inconclusive.
# Key:
# [1] = qHTS assay for small molecule agonists of the p53 signaling pathway (AID 651631; calls by dose curve; note: nearly all actives have a fitted effect of over 15% in size)
# Method in brief: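 Fluorescence intensity from cleaved LiveBLAzer B/G substrate (2 h, room temperature) served as the signal. Beforehand, HCT-116 reporter cells bearing p53 response elements were treated 16 h at 37 °C with DMSO-dissolved compounds.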
# [2] = qHTS assay for small molecules that induce genotoxicity in human embryonic kidney cells expressing luciferase-tagged ATAD5 (AID 651632); note: nearly all actives have a fitted effect of over 15% in size
# Method in brief: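 HEK293T cells carrying a luciferase reporter tagged to ATAD5 were exposed to compound or DMSO vehicle for 16 hr at 37C, 5% CO2. Amplite was added, and after 30 min at room temperature luciferase activity was read as a marker of ATAD5 induction.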
# [3] = qHTS assay for small molecule agonists of the p53 signaling pathway - cell viability (AID 651633; calls by dose curve;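 note: p53RE-bla HCT reporter cells with a stable beta-lactamase p53 reporter; nearly all actives have a fitted effect of over 30% in size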)
# Method in brief: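 p53RE-bla cells were treated with compound for 16 hours at 37 C. Cytotoxicity was then measured as CellTiter-Glo luminescence after 30 min at room temperature.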
# [4] = qHTS assay for small molecules that induce genotoxicity in human embryonic kidney cells expressing luciferase-tagged ATAD5 - cell viability (AID 651634; calls by dose curve; note: nearly all actives have a fitted effect of over 25% in size)
# Method in brief: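 HEK293T cells expressing luciferase-tagged ATAD5 were exposed to compound or DMSO for 15.5 hr at 37C, 5% CO2. Viability was then read as live-cell protease activity by CellTiter-Fluor fluorescence after 30 min at 37C.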
# [5] = qHTS assay for small molecule disruptors of the mitochondrial membrane potential - cell viability (AID 720634; calls by dose curve;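 note: human HepG2 liver cancer cells; nearly all actives have a fitted effect of over 20% in size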)
# Method in brief: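 HepG2 cells seeded overnight at 37 C, then exposed to compound or DMSO for 1 hr at 37 C, 5% CO2. m-MPI dye added, then CellTiter-Glo for 30 min at room temperature; viability read as ATP luminescence.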
# [6] = qHTS assay for small molecule disruptors of the mitochondrial membrane potential (AID 720635)
# Method in brief: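 HepG2 cells exposed to compound 1 hr at 37C, then Mito-MPS dye 30 min. Ratio read of aggregate (540/590 nm) versus monomer (490/535 nm) fluorescence.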
# [7] = qHTS assay to test for compound auto fluorescence at 535 nm (green) in HepG2 cells (AID 720675)
# [8] = qHTS assay to test for compound auto fluorescence at 460 nm (blue) in HEK293 cells (AID 720678)
# Method in brief: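 HEK293, 2,000 cells/well, 10% dialyzed FBS; attach 4-5 hr 37C; pin compound or DMSO; o/n 37C/5% CO2; fluorescence 405/460 nm; triamterene-equivalent units.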
# [9] = qHTS assay to test for compound auto fluorescence at 590 nm (red) in HEK293 cells (AID 720679)
# Method in brief: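 Intensity at 540nm excitation and 590nm emission is reported as Rose Bengal sodium-equivalent autofluorescence. Measurements followed overnight exposure (37C, 5% CO2) of HEK293 cells, 2,000 per well, to 23 nL compound.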
# [10] = qHTS assay to test for compound auto fluorescence at 535 nm (green) in HEK293 cells (AID 720680)
# [11] = qHTS assay to test for compound auto fluorescence at 460 nm (blue) in HEK293 cell free culture (AID 720681)
# Method in brief: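 Compounds were added to cell-free DMEM with 10% FBS and fluorescence read directly. The blue channel used 405 nm excitation and 460 nm emission, with triamterene as the reference fluorophore.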
# [12] = qHTS assay to test for compound auto fluorescence at 535 nm (green) in HEK293 cell free culture (AID 720682)
# Method in brief: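 Intrinsic compound fluorescence is measured in culture medium containing 10% FBS, with excitation at 485 nm and detection at 535 nm, referenced to fluorescein.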
# [13] = qHTS assay to test for compound auto fluorescence at 590 nm (red) in HEK293 cell free culture (AID 720683)
# Method in brief: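 Cell-free wells of DMEM with 10% FBS received compound, and intrinsic fluorescence was read at excitation/emission 540/590 nm. Values expressed as equivalence to Rose Bengal sodium.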
# [14] = qHTS assay to test for compound auto fluorescence at 590 nm (red) in HepG2 cell free culture (AID 720684)
# Method in brief: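 Compound was pinned into wells holding MEM with 10% FBS and no cells, and red fluorescence was read at Ex/Em 540/590 nm. Signal is expressed as auto fluorescence equivalency relative to Rose Bengal sodium.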
# [15] = qHTS assay to test for compound auto fluorescence at 460 nm (blue) in HepG2 cell free culture (AID 720685)
# Method in brief: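 Compound (23 nL) or DMSO pinned into cell-free MEM with 10% FBS; blue fluorescence read at 405/460 nm excitation/emission, expressed as auto-fluorescence equivalency to triamterene.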
# [16] = qHTS assay to test for compound auto fluorescence at 535 nm (green) in HepG2 cell free culture (AID 720686)
# [17] = qHTS assay to test for compound auto fluorescence at 460 nm (blue) in HepG2 cells (AID 720687)
# Method in brief: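 HepG2 cells in MEM with 10% FBS, attached overnight at 37 C, were exposed to compound or DMSO for 1 hr at 37 C, 5% CO2. Blue fluorescence was read at 405/460 nm, with triamterene as reference fluorophore.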
# [18] = target: Glucocorticoid receptor (Homo sapiens) (UniProt P04150); experiment: qHTS assay to identify small molecule agonists of the glucocorticoid receptor (GR) signaling pathway (AID 720691; active = well fitted activation curve with a large enough effect in the signal ratio in the repeat runs, not every such curve was filed as active; the % refers to the signal ratio; note: potency is the fitted concentration of half-maximal effect); details: GR-bla HeLa, beta-lactamase reporter ratio, 18 h; activation: at 62.4 µM (top of the series) unless noted
# Chain of Glucocorticoid receptor (Homo sapiens) (P04150 whole entry, looked up): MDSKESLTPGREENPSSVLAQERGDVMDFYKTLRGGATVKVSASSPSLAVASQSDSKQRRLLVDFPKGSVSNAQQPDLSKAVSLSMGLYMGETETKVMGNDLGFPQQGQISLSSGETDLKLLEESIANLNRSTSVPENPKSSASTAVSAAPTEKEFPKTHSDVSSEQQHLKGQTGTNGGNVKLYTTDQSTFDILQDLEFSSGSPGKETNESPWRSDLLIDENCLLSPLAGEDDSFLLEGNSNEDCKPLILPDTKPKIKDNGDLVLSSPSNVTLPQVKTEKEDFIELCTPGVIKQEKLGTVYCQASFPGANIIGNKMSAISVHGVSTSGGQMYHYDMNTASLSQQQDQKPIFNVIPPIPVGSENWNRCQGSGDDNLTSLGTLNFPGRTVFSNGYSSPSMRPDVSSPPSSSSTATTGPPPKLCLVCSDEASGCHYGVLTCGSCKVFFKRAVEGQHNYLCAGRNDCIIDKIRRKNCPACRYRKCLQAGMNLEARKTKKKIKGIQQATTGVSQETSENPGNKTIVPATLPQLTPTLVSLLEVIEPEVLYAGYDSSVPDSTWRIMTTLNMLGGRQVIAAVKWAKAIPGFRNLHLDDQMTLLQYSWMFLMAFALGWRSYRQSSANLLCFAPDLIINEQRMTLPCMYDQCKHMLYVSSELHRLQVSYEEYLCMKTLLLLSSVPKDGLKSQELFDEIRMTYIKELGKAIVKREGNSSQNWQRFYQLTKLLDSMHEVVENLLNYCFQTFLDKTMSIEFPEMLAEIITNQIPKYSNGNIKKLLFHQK
# Method in brief: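 GR-bla HeLa cells (beta-lactamase reporter under glucocorticoid response element) were plated 4 h at 37 C/5% CO2, given compounds in DMSO, and incubated 18 h at 37 C. LiveBLAzer B/G FRET substrate was added for 2 h at room temperature, then fluorescence intensity read.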
# [19] = target: Glucocorticoid receptor (Homo sapiens) (UniProt P04150); experiment: qHTS assay to identify small molecule antagonists of the glucocorticoid receptor (GR) signaling pathway (AID 720692; active = well fitted inhibition curve with a large enough effect in the signal ratio in the repeat runs, not every such curve was filed as active; the % refers to the signal ratio)
# Method in brief: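 GR-bla HeLa cells (beta-lactamase reporter under glucocorticoid response element) were pre-plated 4 h at 37 C, treated with compounds plus 5 nM dexamethasone (final) for 18 h, then read by LiveBLAzer B/G FRET fluorescence after 2 h.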
# [20] = qHTS assay to test for compound auto fluorescence at 590 nm (red) in HepG2 cells (AID 720674)
# Method in brief: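 HepG2 cells, 2,000 per well in MEM with 10% FBS, attached overnight at 37 C, then got 23 nL compound or DMSO. After 1 hr at 37 C, 5% CO2, red fluorescence was read at 540/590 nm against Rose Bengal sodium as reference.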
structure (smiles),measurement,setting,value
OC[C@H]1O[C@@H](OCCc2ccc(O)cc2)[C@H](O)[C@@H](O)[C@@H]1O,Potency,[1],inactive
same,Potency,[2],inactive
same,Potency,[3],inactive
same,Potency,[4],inactive
same,Potency,[5],inactive
same,Potency,[6],inactive
same,Potency,[7],inactive
same,outcome,[8],inactive
same,Potency,[9],inactive
same,outcome,[10],inactive
same,outcome,[11],inactive
same,outcome,[12],inactive
same,Potency,[13],inactive
same,Potency,[14],inactive
same,outcome,[15],inactive
same,Potency,[16],inactive
same,outcome,[17],inactive
same,Potency,[18],inactive
same,Potency,[19],inactive
CCN(CC)CCNC(=O)c1cc(Br)c(N)cc1OC,Potency,[1],inactive
same,Potency,[2],inactive
same,Potency,[3],inactive
same,Potency,[4],inactive
same,Potency,[5],inactive
same,Potency,[6],inactive
same,Potency,[20],inactive
same,Potency,[7],inactive
same,outcome,[8],inactive
same,Potency,[9],inactive
same,outcome,[10],inactive
same,outcome,[11],inactive
same,outcome,[12],inactive
same,Potency,[14],inactive
same,outcome,[15],inactive
same,Potency,[16],inactive
same,outcome,[17],inactive
CCCCCCCN,Potency,[1],inactive
same,Potency,[2],inactive
same,Potency,[3],inactive
same,Potency,[4],inactive
same,Potency,[5],inactive
same,Potency,[20],inactive
same,Potency,[7],inactive
same,outcome,[8],inactive
same,Potency,[9],inactive
same,outcome,[10],inactive
same,outcome,[11],inactive
same,outcome,[12],inactive
same,Potency,[13],inactive
same,Potency,[14],inactive
same,outcome,[15],inactive
same,Potency,[16],inactive
same,outcome,[17],inactive
same,Potency,[19],inactive
C/C(=C(\CCOP(=O)(O)O)SC(=O)c1ccccc1)N(C=O)Cc1cnc(C)nc1N,Potency,[1],inactive
same,Potency,[2],inactive
same,Potency,[3],inactive
same,Potency,[4],inactive
same,Potency,[5],inactive
same,Potency,[6],inactive
same,"fluorescence, relative to Rose Bengal",[20],-0.226% [at 18.6 µM]
same,"fluorescence, % of fluorescein control",[7],-0.0371% [at 18.6 µM]
same,"fluorescence, % of triamterene",[8],-0.0569% [at 18.6 µM]
same,"fluorescence, % of fluorescent control",[9],0.166% [at 18.6 µM]
same,"fluorescence, % of fluorescein",[10],-0.205% [at 18.6 µM]
same,"fluorescence, % of fluorescent control",[11],-0.0157% [at 18.6 µM]
same,"fluorescence, % of fluorescent control",[13],-0.0062% [at 18.6 µM]
same,"fluorescence, % of Rose Bengal",[14],0.0762% [at 18.6 µM]
same,"fluorescence, % of fluorescent control",[15],-0.035% [at 18.6 µM]
same,"fluorescence, % of fluorescein control",[16],-0.0244% [at 18.6 µM]
same,"fluorescence, % of fluorescent control",[17],-0.293% [at 18.6 µM]
same,Potency,[18],11.5 µM (active)
same,Potency,[19],inactive
O=C(OCCCCCCOC(=O)c1ccccc1)c1ccccc1,Potency,[1],inactive
same,Potency,[2],inactive
same,Potency,[3],inactive
same,Potency,[4],inactive
same,Potency,[5],inactive
same,Potency,[6],inactive
same,Potency,[20],inactive
same,Potency,[7],inactive
same,outcome,[8],inactive
same,Potency,[9],inactive
same,outcome,[10],inactive
same,outcome,[11],inactive
same,outcome,[12],inactive
same,Potency,[13],inactive
same,Potency,[14],inactive
same,outcome,[15],inactive
same,Potency,[16],inactive
same,outcome,[17],inactive
same,Potency,[18],inactive
same,Potency,[19],inactive
CCCCCCCCCOS(=O)(=O)O,Potency,[1],inactive
same,Potency,[2],inactive
same,Potency,[3],inactive
same,Potency,[4],inactive
same,Potency,[5],inactive
same,Potency,[20],inactive
same,Potency,[7],inactive
same,outcome,[8],inactive
same,Potency,[9],inactive
same,outcome,[10],inactive
same,outcome,[11],inactive
same,outcome,[12],inactive
same,Potency,[13],inactive
same,Potency,[14],inactive
same,outcome,[17],inactive
